# Source: PubChem
# Only some compounds are listed: those with a hit (about 3.9% of all), similar ones and a draw of the others.
# HT1080-NT tox – qHTS for induction of synthetic lethality in tumor cells producing 2HG: qHTS for the HT-1080-NT fibrosarcoma cell line | HT-1080-NT fibrosarcoma viability, CellTiter-Glo ATP luminescence, 48 h | Potency, µM (highest dose often 46.1 µM), without a hit: at the highest dose activity, negative = less viability, usual class: cytotoxic | 1.6% of 360,000 active;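 also: NT is the 2HG producing partner of a matched IDH1 knockdown line; 0% = DMSO-treated cells and -100% = media-only wells without cells; nearly all actives have a fitted effect of over 55% in size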
#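 Viability by CellTiter-Glo luminescence after 48 h compound exposure at 37C of HT-1080-NT cells (750/well, RPMI, 5% FBS). % activity scaled between DMSO wells and medium-only wells, then curve-fitted and categorized by curve class.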
# TGFb inhibitor – qHTS for Inhibitors of TGF-b. HepG2 CAGA-GFP TGF-b/SMAD3 reporter, GFP fluorescence, 18 h; TGF-beta stimulated, 500 pg/mL final. Potency, µM (top dose mostly 46.1 µM), for inactives: at the top dose activity, negative = inhibition, actives largely listed as inhibitors. 1.2% of 410,000 active. AID 588855, 2011; also: % is scaled to controls: 0 for no effect and ±100 for the full control effect; nearly all actives have a fitted effect of over 65% in size
#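 Smad-responsive CAGA-GFP expression was quantified in HEPG2 cells exposed to compounds and 500 pg/mL final TGF-beta for 18 h at 37 degrees C; unstimulated wells defined full inhibition.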
# HepG2 viability – qHTS for Inhibitors of TGF-b: Cytotox Counterscreen; 0.76% of 410,000 active; HepG2 CAGA-GFP viability, ATP luminescence, 18 h; AID 588856, 2011; Potency, µM (titrated, usually from 46.1 µM), for the others: top-dose activity change, negative = cytotoxicity, hits mostly cytotoxic
#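 HepG2 CAGA-GFP cells (1000/well, DMEM with 1% FBS) received compound, then TGF-beta at 500 pg/mL final, and were incubated 18 hours at 37 degrees C. Viability was read by CellTiter-Glo luminescence. Media-only wells were set as complete cell-killing and DMSO as no toxicity.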
# ATXN2 expr inh – Primary qHTS for Inhibitors of ATXN expression; HEK-293 ATXN2-luciferase reporter, luminescence, 24 h; Potency, µM (titrated, usually from 57 µM), for the others: at the top dose activity change, negative = inhibition, most hits filed as inhibitors; 0.72% of 360,000 active; AID 1745845, 2022; also: % is scaled to controls: 0 for no effect and ±100 for the full control effect; nearly all actives have a fitted effect of over 55% in size
#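 ATXN2-luciferase reporter cells (luciferase flanked by upstream and downstream ATXN2 gene portions) were treated 24 h at 37 °C with compounds at up to 57 uM. SteadyGlo luminescence gave expression; GF-AFC fluorescence gave viability.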
# ATXN viability – Viability Counterscreen for Primary qHTS for Inhibitors of ATXN expression; 0.49% of 400,000 active; Potency, µM (doses to about 56.7 µM), usual class: cytotoxic; S2 cells (HEK-293 line with an ATXN2-luciferase reporter) viability, CellTiter-Fluor protease fluorescence, 24 h; AID 651635, 2014; also: nearly all actives have a fitted effect of over 40% in size
# HT1080 IDH1KD tx – qHTS for induction of synthetic lethality in tumor cells producing 2HG: qHTS for the HT-1080-IDH1KD cell line; HT-1080 IDH1 knockdown viability, ATP luminescence, 48 h; Potency, µM (top dose mostly 46.1 µM), for inactives: top-dose activity, negative = toxicity, usual class: cytotoxic; 2% of 360,000 active;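 also: 0% = DMSO wells and -100% = cell-free medium wells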
#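 IDH1KD HT-1080 cells, 750/well, RPMI + 5% FBS; compound pinned after 2 h settling; 48 h, 37 °C; CellTiter-Glo luminescence; % activity normalised to DMSO and no-cell wells; curves fitted, classed by r2 and efficacy.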
# Active calls of the source: *; i = inactive; ? = inconclusive; . = not tested or not shown; ! = not active in a repeat; [ ] = remark or other dose. Calls follow the shape of the dose curve; as a rule, active = well fitted curve in the direction sought with a large enough effect; inconclusive = small, poorly fitted or top-dose-only effect, or another doubt; inactive = no such curve, though single readings can be large; an effect the other way counts as inactive or inconclusive. Potency is read from the fitted curve at half-maximal effect.
SMILES,HT1080-NT tox,TGFb inhibitor,HepG2 viability,ATXN2 expr inh,ATXN viability,HT1080 IDH1KD tx
Cc1ccccc1CNC(=O)CN(c1cccc(C)c1C)S(C)(=O)=O,.,-14%,-1%,-8%,i,.
CCCOc1ccc(NC(=O)CC2C(=O)N(c3ccc(Cl)cc3)C(=O)N2CCc2ccncc2)cc1 (stereo unspecified),.,?,-30%,.,.,.
COc1cccc(CNS(=O)(=O)c2ccc3[nH]c4c(c3c2)CCCCC4)c1,.,?,22µM*,?,?,.
C=C1CCN(C(CC(C)C)C(=O)NCCCc2ccccc2)S(=O)(=O)c2ccccc21 (stereo unspecified),.,11µM*,-33%,.,.,.
Cc1cccc(NC(=O)N2CCC(CN3CCCCCC3)CC2)c1C,.,0%,-33%,.,.,.
CC(C)C(=O)Nc1ccc(C(=O)N/N=C/c2cc(Br)cc(Br)c2O)cc1,?,?,-47%,?,.,?
Cc1ccc(O)c(-c2cc3ccccc3[nH]2)c1,0%,16µM*,-64%,51%,i,2%
Cc1cccc(CNC(=O)c2cnn(-c3ncc(C)c(-c4ccc(F)cc4)n3)c2C)n1,.,.,.,.,i,.
CC(NCc1ccc(OCc2ccc(Cl)cc2)cc1)C(O)c1ccccc1 (stereo unspecified),23µM*,14µM*,16µM*,?,?,18µM*
Cc1nc2c(c(C)nn2C(C)(C)C)c(C)c1CCC(=O)Nc1ccc(F)cc1,.,10%,10%,8%,i,.
Cc1ccc(CNc2ccc3c(c2)OCO3)cc1,?,-1%,13µM*,32%,i,?
OCCNc1nc(N2CCCCC2)nc2ccccc12,3%,5%,0%,-5%,i,2%
CCC1CN(CC(=O)NC(C)c2cn(C)nc2C)Cc2cc(OC)ccc2O1 (stereo unspecified),.,.,.,.,i,.
Cc1ccc(-c2nc(CS(=O)(=O)CC(=O)NCCCN(Cc3ccccc3)C(C)C)c(C)o2)cc1,-15%,?,-20%,-22%,i,-27%
Cc1nnc(SCc2nc(N)nc(Nc3ccccc3)n2)s1,0%,2%,1%,36%,i,-2%
C[C@@H]1CN([C@H](C)CO)C(=O)Cc2cc(NC(=O)Nc3ccccc3)ccc2O[C@@H]1CN(C)Cc1ccc2c(c1)OCO2,-18%,16µM*,18µM*,?,?,-24%
CCN(c1ncnc2c1cnn2-c1cc(Cl)ccc1C)C1CCCCC1,.,?,-33%,-9%,i,.
Cc1cccc(OCC(=O)Nc2ccccc2C(=O)OCc2cc(=O)n3nc(C)sc3n2)c1,.,-2%,6%,.,.,.
Cc1ccc(S(=O)(=O)Nc2ccccc2-c2ccccc2)cc1,2.9µM*,-12%,-9%,-21%,?,4.1µM*
Cc1cc(C)c(C#N)c(Sc2nc(C)c([N+](=O)[O-])c(C)c2C#N)n1,16µM*,?,13µM*,22µM*,20µM*,4.6µM*
COc1ccc(-c2cc(C)no2)cc1S(=O)(=O)NC(C)C,.,-22%,-23%,.,.,.
COc1ccc(Nc2cc(C)nc3ccccc23)cc1,-24%,-26%,-41%,-22%,?,11µM*
CC(C)(C)c1ccc(C2CC2C(=O)N/N=C\c2ccc[nH]2)cc1 (stereo unspecified),2.6µM*,?,-17%,?,?,1.6µM*
Cc1nn2c(-c3ccc(S(=O)(=O)N4CCN(CCO)CC4)o3)nnc2c2ccccc12,-8%,-1%,2%,-8%,i,-16%
COc1ccc(C(CCNCc2ccc(N(C)C)cc2)c2ccccc2OC)cc1 (stereo unspecified),?,?,-48%,?,i,29µM*
